This note sets out measurements from PubChem BioAssay (NCATS).

Each structure is given as a SMILES string. Inconclusive results are not listed. A number with no mark means an inactive call. Activity calls are given as the source filed them. Calls follow the shape of the dose curve; as a rule, active = well fitted inhibition curve with a large enough effect; inconclusive = small, poorly fitted or top-dose-only effect; inactive = flat fitted curve, though single readings scatter.
Potency is read from the fitted curve at half-maximal effect.

A short description of the test: qHTS for Inhibitors of Plasmodium falciparum (DD2) proliferation (AID 504314). Conditions: P. falciparum Dd2 in erythrocytes, SYBR Green growth, 72 h; series mostly up to 6.11 µM; activity, negative = inhibition: at the top concentration. From the text: Plasmodium falciparum is a virulent malarial parasite that kills 1-2 million people worldwide each year. Malaria not only inflicts tremendous suffering and morbidity on the human population, but has dramatically influenced the course of civilization with profound sociological and economic implications (Shah, S. 2010). Transmitted by mosquitoes, the sporozoite form of the parasite enters the blood stream to infect hepatocytes, where they become merozoites that infect red blood cells (erythrocytes). Within erythrocytes, merozoites begin a […] cycle of growth and division, after which the parasite is released to infect new red blood cells. Gametocytes, which form within erythrocytes as well, circulate in the bloodstream and are ingested by the mosquito, thereby completing the life cycle (see CDC website). To profile malarial lines for differential chemical responses and to identify inhibitors of malarial growth, an assay that measures P. falciparum growth and replication within erythrocytes was employed. This assay uses a DNA binding fluorescent dye (SYBR Green) to detect parasite DNA following cell lysis. Because mature erythrocytes lack DNA, only Plasmodium-derived DNA is detected. The P. falciparum line cp250, derived from a malarial isolate from Cambodia, (Mu, J., et al. 2010) was added to the panel of lines, Dd2, HB3, 7G8 and GB4 in this study.
Laboratory of Assay Development and Screening Technology [ADST] and NIH Chemical Genomics Center [NCGC]
Boston University, Chemistry Department, Center for Chemical Methodology and Library Development [CMLD-BU]
NIH National Institute of Allergy and Infectious Diseases [NIAID]
ADST Assay Protocol Summary:
The 1536-well SYBR Green viability assay was based on the method of Bennett et al (2004) and described previously in 1536-well format (Yuan J., et al. 2009). For screening 3 ul culture medium was dispensed into 1536 well black clear bottom plates (Aurora Biotechnologies) using a Multidrop Combi (Thermo Fisher Scientific Inc.), 23 nL compounds in DMSO were added by a pin transfer (Cleveland, P.H. and Koutz, P.J, 2005) using a pin tool-based delivery system (Kalypsys), and 5 ul of erythrocytes infected with P. falciparum one of five lines (cp250, Dd2, HB3, 7G8 or GB4, 0.3% parasitemia, 2.5% hematocrit final concentration) were added. The plates were incubated at 37C in a humidified incubator in 5% CO2 for 72 h, and 2 ul lysis buffer (20 mM Tris HCl, 10 mM EDTA, 0.16% saponin, 1.6% triton X, 10X SYBR Green I (supplied as 10,000X final concentration by Invitrogen) was added to each well. The plates were mixed for 25 sec with gentle shaking and incubated overnight at room temperature in the dark. The following morning, fluorescence intensity at 485(14) nm excitation and 535(25) nm emission wavelengths was measured on an EnVision (Perkin Elmer) plate reader. Plate reads were normalized relative to the control inhibitor (0.29 uM artemisinin) and vehicle (DMSO) wells present on each plate and then corrected by an algorithm using vehicle-only control plates at the beginning and end of the compound plate stack.
Shah, S. (2010). The Fever: how malaria has ruled humankind for 500,000 years. New York, Sarah Crichton Books.
CDC web site, http://www.cdc.gov/malaria/about/biology/index.html
Mu, J., Myers, R.A., Jiang, H., Liu, S., Ricklefs, S., Waisberg, M., Chotivanich, K., Wilairatana, P., Krudsood, S., White, N.J., et Plasmodium falciparum genome-wide scans for positive selection, recombination hot spots and resistance to antimalarial drugs Nature Genetics 2010, 42, pp 268-271
Bennett TN, Paguio, M., Gligorijevic, B., Seudieu, C., Kosar, A. D., Davidson, E., and Roepe, P. D. Novel, rapid, and inexpensive cell-based quantification of antimalarial drug efficacy Antimicrobial Agents Chemother. 2004, 48(5): pp 1807-10
Yuan J, Johnson RL, Huang RL, Wichterman J, Jiang HY, Hayton K, Fidock DA, Wellems TE, Inglese J, Austin CP, Su XZ. […]
For the compound `CCN1C(=O)N[C@@H](c2ccccc2)[C@H](C(=O)OC)[C@H]1C`, the Potency result is “inactive”.

Regarding `CC(C)=CCCC(C)=CCON=C1C[C@@H](O)[C@@H](O)[C@@H]2[C@H]3C(=O)N(Cc4ccc5c(c4)OCO5)C(=O)[C@@H]3CC[C@@H]12`, the “activity, negative = inhibition” value was -12.7%.

With `Cc1cc2c(nc1C)CCCCN2C[C@H](C)ON=C[C@@H](C)[C@H](OCc1ccccc1)C(C)C`, the “activity, negative = inhibition” value was -11.1%.

For `CCCCc1nc2c(c3c1C[C@H](C)OC3)CN(S(=O)(=O)CCCC)CC2`, the Potency entry is “inactive”.

On to `CO[C@H](c1ccccc1Br)[C@H](C)C=CCCO`, for which the “activity, negative = inhibition” value is -5.65%.

Turning to `COC(=O)[C@H]1O[C@@H](c2c(OC)c(OC)c(C)c(OC)c2OC)[C@H](C)[C@@H](O)[C@@H]1C`, the “activity, negative = inhibition” value was -0.474%.

For `Cc1cc(F)ccc1O[C@H]1C=C[C@@H](c2ccc3c(c2)OCO3)O[C@H]1CO`, the “activity, negative = inhibition” value is -5.22%.

With `CC(=O)[C@H]1[C@H](CCc2ccccc2)NC(=O)N(Cc2ccccc2)[C@@H]1C`, the Potency result is “inactive”.

With `C=CCNC(=O)N1C2=NC(C(=O)OC)=C(C(=O)OC)[C@@H]3N(C)c4ccccc4[C@]23C[C@H]1CO`, the “activity, negative = inhibition” value is -8.42%.

Regarding `CC(C)=CCCC(C)=CCON=C1C[C@@H](O)[C@@H](O)[C@@H]2[C@H]3C(=O)N(c4cccc(Oc5ccccc5)c4)C(=O)[C@@H]3CC[C@H]12`, the “activity, negative = inhibition” value is 4.99%.

Turning to `COC(=O)N[C@H](C(C(=O)OC)=C(C)NCc1ccccc1)c1ccco1`, the “activity, negative = inhibition” value was 1.16%.

On to `COCC=CC1=CC2=CC(=O)C(C)(OC(=O)c3cnc4ccccc4n3)C(=O)C2=CN1C1CC1` (stereo not given), for which the “activity, negative = inhibition” value was -5.54%.

For the compound `COC(=O)C1=C(C(=O)OC)[C@@H]2N(C)c3ccccc3[C@@]23CCC(=O)N(CCCOC(C)C)C3=N1`, the “activity, negative = inhibition” value was -8.15%.

Take `CCOC(=O)N1C2=NC(C(=O)OC)=C(C(=O)OC)[C@@H]3N(C)c4ccccc4[C@]23C[C@H]1C(=O)OC`: the Potency result was “inactive”.

With `CCCCC1=CC2=CC(=O)C(C)(OC(=O)c3cnc4ccccc4n3)C(=O)C2=CO1` (stereo not given), the “activity, negative = inhibition” value was -2.55%.

In the case of `C[C@H]1CC[C@H]2C(=O)N[C@H](Cc3ccccc3)C(=O)N2[C@H]1c1ccccc1`, the “activity, negative = inhibition” value was -11.6%.

Take `COC(=O)C1=C(C)N(Cc2ccccc2)C(=NCCc2c[nH]c3ccccc23)NC1c1ccc(Br)cc1` (stereo not given): the “activity, negative = inhibition” value is 4.19%.

As to `CC1(O)C(=O)C=C2C=C3CCCN3C=C2C1=O` (stereo not given), the “activity, negative = inhibition” value was -7.26%.

`O=C1CCCC=C1C(O)COCc1ccccc1` (stereo not given): the “activity, negative = inhibition” value was -6.13%.

Consider `COc1cccc([C@H]2Oc3ccc(OC)cc3C(=NO[C@@H](C)c3cn([C@H](CO)Cc4ccccc4)nn3)[C@H]2O)c1`, for which the “activity, negative = inhibition” value is 1.11%.

On to `COc1cccc([C@@H]2[C@@H](C)CC[C@@H]3C(=O)NC[C@H](O)CN32)c1`, for which the “activity, negative = inhibition” value was -4.85%.

Regarding `CC(=O)OC[C@H]1O[C@H](C#Cc2ccccc2Cl)C=C[C@H]1OC(C)=O`, the “activity, negative = inhibition” value is -6.6%.

`C#CCCCON=C1C[C@@H](O)[C@H](O)[C@H]2[C@@H]3C(=O)N(C[C@@H]4CCCO4)C(=O)[C@@H]3CC[C@H]12`: the “activity, negative = inhibition” value was -4.82%.

With `CCC(=O)C[C@@H](NC(=O)OC)c1ccccc1`, the “activity, negative = inhibition” value was -0.332%.

Turning to `CCN1C(=NCc2cc(OC)c(OC)c(OC)c2)N[C@@H](c2ccccc2)[C@H](C(=O)OC)[C@H]1C`, the Potency entry is “inactive”.

On to `COC(=O)C1=C(C)N(Cc2ccccc2)C(=NCCc2ccccn2)NC1c1cccc(C(F)(F)F)c1` (stereo not given), for which the Potency was 948 nM (active).

Consider `CCCCc1nc2c(c3c1C[C@H](C)OC3)CN(S(=O)(=O)c1ccc(C)cc1)CC2`, for which the Potency entry is “inactive”.

For `COc1ccc2c(c1)O[C@@H](c1cccc(C(F)(F)F)c1)[C@H](O)C2=O`, the Potency result was “inactive”.

Regarding `COC(=O)[C@@]1(C=C2c3ccc(F)cc3[C@@H](OC)[C@@H]2C)[C@@H]2OCCC[C@@H]21`, the “activity, negative = inhibition” value is -6.03%.

For the compound `C[C@@H]1CC2CCCC2[C@]2(O1)C(=O)Nc1ccccc12` (stereo not given in full), the “activity, negative = inhibition” value is -10.8%.

Take `C=CCO[C@@H]1C=C[C@@H](c2ccccc2)O[C@@H]1COC`: the “activity, negative = inhibition” value was -8.6%.

As for `CCN1C(=O)NC(CCc2ccccc2)C(C(C)=O)=C1C` (stereo not given), the “activity, negative = inhibition” value was -8.38%.

`COC(=O)[C@@]1(C=C[C@@H](C)[C@H](OC)c2ccccc2Br)[C@@H]2OCCC[C@@H]21`: the “activity, negative = inhibition” value is -8.03%.

For the compound `COC(=O)c1ccc(CN2C(=O)C3(CC(C)=C[C@@H](C)O3)c3c(Br)cccc32)cc1` (stereo not given in full), the Potency result was “inactive”.

As to `CCCNC(=O)OC[C@H]1O[C@H](CCON=CC[C@@H]2C=C[C@H](OC(C)=O)[C@@H](COC(C)=O)O2)C=C[C@H]1Oc1ccc(OC)cc1`, the “activity, negative = inhibition” value was -3.83%.

As to `C=CCC(Nc1ccc(OC)cc1)(C(=O)OCC)c1ccccc1` (stereo not given), the “activity, negative = inhibition” value is 0.235%.

As to `COC(=O)N[C@@H](c1ccc(Br)cc1)C(C(=O)OC)C(=O)OC`, the “activity, negative = inhibition” value was -1.28%.

Take `CCCC[C@]12Cc3c(ccc4ccccc34)[C@H](O1)c1c(cc(C)oc1=O)O2`: the “activity, negative = inhibition” value is -1.99%.

On to `C=CCC12OC3(OC)CC1[C@H](C)[C@@H](c1ccccc1)C2[C@]3(O)CC=C` (stereo not given in full), for which the “activity, negative = inhibition” value is -4.79%.

Consider `CC(CCN1CCCc2nc(C)c(C)cc21)=NOC[C@@H](C)[C@H](OCc1ccccc1)C(C)C`, for which the “activity, negative = inhibition” value is -1.29%.
